In PubChem BioAssay AID588689 (Southern Research Specialized Biocontainment Screening …, 2011):
About 1,000 (0.29%) of roughly 340,000 compounds were called active. Cut-off read from the data, not from the text of the source: inconclusive = inhibition above about 29% without an active follow-up result; inactive = below that. Not all results are given here. Results with a measured potency or affinity are listed apart.

Biological target: Genome polyprotein (Dengue virus type 2 (strain 16681-PDK53)) (UniProt P29991)
Assay: flavivirus cap methylation enzyme inhibition – biochemical, confirmation dose response, primary screen (AID 588689)
Settings: Dengue-2 NS5 methyltransferase capping enzyme assay, at 25 µM, stronger effect = higher value
[1] = measured here: pilot screen replicate inhibition

Compound	inhibition	inhibition [1] [%]
CN1CCN(C(=O)/C(=C/c2cn(S(=O)(=O)N(C)C)c3ccccc23)NC(=O)c2ccccc2F)CC1	-5.9% (inactive)	
CCC(C(=O)Nc1cccnc1)n1c(=O)[nH]c2ccccc2c1=O (stereo unspecified)	-5.9% (inactive)	
Cc1ccc(NC(=O)C2CCCN(C(=O)Nc3ccc(F)cc3)C2)cc1 (stereo unspecified)	-4.13% (inactive)	
Cc1cc(=O)[nH]c(-c2cccs2)n1	10.8% (inactive)	
CC[C@H](C)Cc1cn([C@@H](CCCN=C(NC(=O)OC(C)(C)C)NC(=O)OC(C)(C)C)C(=O)NCCCCCCCCCCC(=O)N2CCN(C(=O)OC(C)(C)C)CC2)nn1	-0.83% (inactive)	
Cc1csc(N(C(=O)c2cccc(S(=O)(=O)N(C)C)c2)c2ccccc2)n1	-1.38% (inactive)	
CCC(C(=O)OCC(=O)Nc1ccc2[nH]c(=O)[nH]c2c1)c1ccccc1 (stereo unspecified)	2.16% (inactive)	
COc1ccc(N(CC(=O)NCCSCc2ccco2)S(=O)(=O)c2ccccc2)cc1	-3.68% (inactive)	
Fc1cccc(/C=N/Nc2nccnc2Cl)c1	-2.31% (inactive)	
Cc1ccc([C@@H]2CC=C(C(=O)O)[C@H](c3ccccc3)N2S(=O)(=O)c2ccccc2C)cc1	11.1% (inactive)	
Cc1ccccc1S(=O)(=O)N1[C@@H](c2ccccc2)C(C(=O)O)=CC[C@H]1c1ccc(Cl)cc1	12.8% (inactive)	
Cc1ccc([C@H]2C(C(=O)O)=CC[C@@H](c3ccc(C)cc3)N2S(=O)(=O)c2ccccc2C)cc1	13.7% (inactive)	
Cc1ccccc1S(=O)(=O)N1[C@@H](c2ccc(Cl)cc2)C(C(=O)O)=CC[C@H]1c1ccc(Cl)cc1	23.8% (inactive)	2.15
COc1cccc(NC(=O)c2ccc(N3C(=O)C4CC=CCC4C3=O)cc2)c1 (stereo unspecified)	0.77% (inactive)	
CN(C)C(CNC(=O)C1CCN(S(=O)(=O)c2cccc(C(F)(F)F)c2)CC1)c1ccccc1 (stereo unspecified)	0% (inactive)	
O=C(COc1ccc(F)c(Cl)c1)Nc1ccc(N2CCOCC2)cc1	-11.9% (inactive)	
CN1C(=O)/C(=C2\SC(=S)N(C(CCC(=O)O)C(=O)O)C2=O)c2ccccc21 (stereo unspecified)	8.73% (inactive)	
O=C(O)C(Cc1ccc(O)cc1)N1C(=O)c2ccccc2C1=O (stereo unspecified)	-2.65% (inactive)	
Cc1c(N2C(=O)/C(=C3\C(=O)N(CC(=O)O)c4ccccc43)SC2=S)c(=O)n(-c2ccccc2)n1C	36.3% (inactive)	
CCCC(C(=O)O)N1C(=O)/C(=C/c2cccn2C)SC1=S (stereo unspecified)	-53.1% (inactive)	
O=C(Nc1ccccc1)N1CCNCC1	-6.32% (inactive)	
CC1(C)OC1(C#N)c1ccccc1 (stereo unspecified)	-5.44% (inactive)	
CCN(CC)S(=O)(=O)c1ccc(Nc2ccc(-c3ccc4c(c3)OCCO4)nn2)cc1	-4.94% (inactive)	
CC(=O)N1CCN(c2ccc(NC(=S)NC(=O)c3ccc(C)c([N+](=O)[O-])c3)cc2)CC1	-2.35% (inactive)	
O=C(NC(=O)c1cc([N+](=O)[O-])ccc1Cl)C1=C(N2CCCC2)COC1=O	-8.37% (inactive)	
Cn1c(=N)c(S(=O)(=O)c2ccccc2)cc2c(=O)n3ccccc3nc21	-8.12% (inactive)	
CCOC(=O)C1(C)/C(=N/Nc2ccccc2Cl)C(=O)C(=O)N1c1ccccc1 (stereo unspecified)	-3.23% (inactive)	

Compound	inhibition	inhibition [1] [%]
CCOC(=O)C1(C)/C(=N/Nc2ccc(Cl)cc2)C(=O)C(=O)N1c1ccccc1 (stereo unspecified)	3.28% (inactive)	
COC(C[C@@H](O)C[C@H](O)[C@@H](C)OCc1ccccc1)OC	-8.19% (inactive)	
CC/C(=N/NC(=O)c1ccc2c(c1)OCO2)c1ccccc1O	3.08% (inactive)	
Cc1cccc(CN2CCN(CC(=O)N3CCCC3)C2=O)c1	-5.66% (inactive)	
CC(=O)C1=C(O)C(=O)N(c2cc(C(C)(C)C)on2)C1c1ccc(Br)cc1 (stereo unspecified)	13.1% (inactive)	
CC(=O)C1=C(O)C(=O)N(Cc2cccnc2)C1c1ccc(C(C)C)cc1 (stereo unspecified)	-5.44% (inactive)	
CC1=NNC(=O)C1C(c1ccccc1)C(C#N)C#N (stereo unspecified)	-4.84% (inactive)	
Cc1cccc(CN2CCN(C(c3ccccc3)c3ccc(Cl)cc3)CC2)c1 (stereo unspecified)	2.93% (inactive)	
CC1=NN(Cc2ccccc2)C(=O)C1C(c1ccncc1)C(C#N)C#N (stereo unspecified)	13.5% (inactive)	
CC1=NNC(=O)C1C(c1ccc(F)cc1)C(C#N)C#N (stereo unspecified)	-10.2% (inactive)	
S=C(N/N=C/c1ccc(Br)cc1)N1CCCCC1	2.36% (inactive)	
CC(C)c1ccc(S(=O)(=O)N2CCN(C(=O)CCNS(=O)(=O)c3ccccc3F)CC2)cc1	2.2% (inactive)	
CCN1CCN(C(=O)/C=C/c2ccc(OC)cc2)CC1	0% (inactive)	-2.12
CCn1c([N+](=O)[O-])nc2c1c(=O)[nH]c(=O)n2C	-10.1% (inactive)	
Cc1ccc(SC(CC(=O)c2ccc(C)cc2)C(=O)O)cc1 (stereo unspecified)	16.8% (inactive)	
Cc1ccc(SC(CC(=O)c2ccc(F)cc2)C(=O)O)cc1 (stereo unspecified)	0% (inactive)	
CSc1ccccc1OCc1cc(C(=O)N2CCN3CCCC3C2)no1 (stereo unspecified)	-0.87% (inactive)	
COc1cc([N+](=O)[O-])ccc1-c1ccc(/C=C2\C(=O)ON=C2c2ccccc2)o1	30.1% (inactive)	
COc1ccc(-c2ccc(/C=C3\C(=O)N(c4ccccc4)N=C3c3ccccc3)o2)c([N+](=O)[O-])c1	6.61% (inactive)	
O=C1ON=C(c2ccccc2[N+](=O)[O-])/C1=C/c1cccc([N+](=O)[O-])c1O	-2.21% (inactive)	
Cc1ccc(/C=C2/C(=O)ON=C2c2ccccc2)o1	19.3% (inactive)	
O=C1ON=C(c2ccc(Cl)c([N+](=O)[O-])c2)/C1=C/c1cccc([N+](=O)[O-])c1O	-5.11% (inactive)	
O=C1/C(=C\c2ccc(-c3ccccc3[N+](=O)[O-])o2)C(c2ccccc2)=NN1c1ccccc1	68.8% (inactive)	
COc1ccc(OCC(=O)N2CCCC2=O)c([N+](=O)[O-])c1	0.65% (inactive)	
CC(C)CC(NC(=O)C(NC(=O)OC(C)(C)C)C(C)C)C(=O)N1CCCC1C(N)=O (stereo unspecified)	-8.35% (inactive)	
COc1cccc(-c2noc(CCC(=O)NCC3CCCO3)n2)c1 (stereo unspecified)	1.45% (inactive)	
CNC[C@@H]1OCc2cnnn2CCCC(=O)N([C@H](C)CO)C[C@H]1C	2.27% (inactive)	
